# From PubChem BioAssay
# Results filed as inconclusive are left out. For part of these data: Entries with a potency or affinity are not part of this list. Calls of active or inactive are those of the source. Unless noted, the rule behind the calls is not given here.
# Key:
# [1] = Cy5 fluorescence interference with SSB-bound oligo, artefact control for HCV NS3 helicase inhibitor project, biochemical, NIH Clinical Collection, E. coli SSB (AID 743268)
# [2] = tested on: Hepatitis C virus NS3 helicase; test: HCV NS3 helicase inhibitors, primary screen, biochemical, fluorescence polarization, NIH Clinical Collection (AID 743270); conditions: NS3 helicase binding to Cy5-dT15 DNA, stronger effect = higher value, concentration not given here
# [3] = target: Single-stranded DNA-binding protein (Escherichia coli (strain K12)) (UniProt P0AGE0); test: E. coli SSB displacement from DNA, counter-screen for HCV NS3 helicase inhibitor project, biochemical, fluorescence polarization, NIH Clinical Collection (AID 743271; in the data active = inhibition above about 28%); conditions: stronger effect = higher value, concentration not given here
# [4] = fluorescence interference in NS3h assay format, artefact control for HCV NS3 helicase inhibitor project, biochemical, NIH Clinical Collection (AID 743272); conditions: fluorescence interference counterscreen, stronger effect = lower value;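 note: HCV NS3 helicase with a Cy5 labelled single stranded DNA probe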
# [5] = tested on: Neuropilin-2 / VEGF-C interaction (human); test: inhibitors of NRP2–VEGF-C binding, biochemical, microplate binding format, z-score (AID 743281); conditions: microplate NRP2/VEGF-C binding assay; stronger effect = lower value
# [6] = modulation of C. elegans fzo-1 (AID 1259413);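 note: fzo-1 mutant C. elegans worms in liquid wells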; conditions: C. elegans fzo-1 modulator screen, mean read-out; stronger effect = higher value
# F380Y = test: modulators of BK channel variants, profiling panel, selectivity assay, cell-based, U2OS BacMam, thallium flux, beta subunits (AID 1259406;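 active = thallium flux through the channel raised or lowered by more than 3 SD from vehicle-only wells, actives on both sides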;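 note: initial slope of Thallos dye fluorescence rise after thallium is added; log ratio against the mean of 0.3% DMSO vehicle wells on the same plate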); conditions: at 30 µM
# F380Y/beta2Delta = test: as above; conditions: at 30 µM
# [7] = target: Calcium-activated potassium channel subunit alpha-1 (Homo sapiens) + Leucine-rich repeat-containing protein 26 (Homo sapiens) (UniProt Q12791+Q2I0M4); test: as above; conditions: F380Y/Slo1WT/gamma1, at 30 µM
# Chain of Calcium-activated potassium channel subunit alpha-1 (Homo sapiens) + Leucine-rich repeat-containing protein 26 (Homo sapiens) (Q2I0M4 whole entry, looked up, one chain of several): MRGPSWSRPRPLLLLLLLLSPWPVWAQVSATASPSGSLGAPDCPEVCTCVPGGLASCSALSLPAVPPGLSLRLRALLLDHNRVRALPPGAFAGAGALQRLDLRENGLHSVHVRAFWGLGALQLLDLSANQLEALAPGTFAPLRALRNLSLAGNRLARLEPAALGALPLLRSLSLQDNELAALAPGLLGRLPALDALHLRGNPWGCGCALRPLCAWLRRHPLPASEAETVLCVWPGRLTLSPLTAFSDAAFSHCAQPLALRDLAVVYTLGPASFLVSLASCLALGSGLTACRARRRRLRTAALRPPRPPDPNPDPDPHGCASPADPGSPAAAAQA
# R275C = test: as above; conditions: at 30 µM
# R275C/beta1 = test: as above; conditions: at 30 µM
# R275C/beta2Delta = test: as above; conditions: at 30 µM
# [8] = rescue of polyQ-huntingtin neuronal dysfunction in worms, whole organism, C. elegans mechanosensory neurons, N-terminal huntingtin (AID 1599); conditions: touch response, stronger effect = higher value
# [9] = inhibitors of mitochondrial cytochrome c release, biochemical, purified mitochondria (AID 1603); conditions: stronger effect = lower value;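 note: mouse liver mitochondria challenged with calcium chloride; signal normalized to the plate average as 100%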
# [10] = inhibitors of polyQ protein aggregation (AID 1604); conditions: polyglutamine-induced protein aggregation inhibition assay; stronger effect = higher value; tested at 2.5 µM
# [11] = enhancers of glutamate uptake in motor neurons, MN-1 cell line (AID 1612); conditions: MN-1 motor neuron cells, stronger effect = higher value;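 note: tested at 1 µM final; 0% = mean of DMSO vehicle wells on each plate; positive means more glutamate uptake than control and negative means less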
# [12] = suppressors of polyglutamine aggregation in yeast, 75Q-TubH (AID 1616); conditions: S. cerevisiae 75Q-TubH polyglutamine aggregation suppression; stronger effect = higher value
# [13] = target: ATP-dependent translocase ABCB1 (Homo sapiens) (UniProt P08183); test: MDR1 (ABCB1) efflux transporter inhibition, cell-based (AID 377; in the data active = fluorescence slope change above about 50%); conditions: MDR1-expressing cells, fluorescent substrate accumulation slope; stronger effect = higher value; concentration not given here
# Chain of ATP-dependent translocase ABCB1 (Homo sapiens) (P08183 whole entry, looked up): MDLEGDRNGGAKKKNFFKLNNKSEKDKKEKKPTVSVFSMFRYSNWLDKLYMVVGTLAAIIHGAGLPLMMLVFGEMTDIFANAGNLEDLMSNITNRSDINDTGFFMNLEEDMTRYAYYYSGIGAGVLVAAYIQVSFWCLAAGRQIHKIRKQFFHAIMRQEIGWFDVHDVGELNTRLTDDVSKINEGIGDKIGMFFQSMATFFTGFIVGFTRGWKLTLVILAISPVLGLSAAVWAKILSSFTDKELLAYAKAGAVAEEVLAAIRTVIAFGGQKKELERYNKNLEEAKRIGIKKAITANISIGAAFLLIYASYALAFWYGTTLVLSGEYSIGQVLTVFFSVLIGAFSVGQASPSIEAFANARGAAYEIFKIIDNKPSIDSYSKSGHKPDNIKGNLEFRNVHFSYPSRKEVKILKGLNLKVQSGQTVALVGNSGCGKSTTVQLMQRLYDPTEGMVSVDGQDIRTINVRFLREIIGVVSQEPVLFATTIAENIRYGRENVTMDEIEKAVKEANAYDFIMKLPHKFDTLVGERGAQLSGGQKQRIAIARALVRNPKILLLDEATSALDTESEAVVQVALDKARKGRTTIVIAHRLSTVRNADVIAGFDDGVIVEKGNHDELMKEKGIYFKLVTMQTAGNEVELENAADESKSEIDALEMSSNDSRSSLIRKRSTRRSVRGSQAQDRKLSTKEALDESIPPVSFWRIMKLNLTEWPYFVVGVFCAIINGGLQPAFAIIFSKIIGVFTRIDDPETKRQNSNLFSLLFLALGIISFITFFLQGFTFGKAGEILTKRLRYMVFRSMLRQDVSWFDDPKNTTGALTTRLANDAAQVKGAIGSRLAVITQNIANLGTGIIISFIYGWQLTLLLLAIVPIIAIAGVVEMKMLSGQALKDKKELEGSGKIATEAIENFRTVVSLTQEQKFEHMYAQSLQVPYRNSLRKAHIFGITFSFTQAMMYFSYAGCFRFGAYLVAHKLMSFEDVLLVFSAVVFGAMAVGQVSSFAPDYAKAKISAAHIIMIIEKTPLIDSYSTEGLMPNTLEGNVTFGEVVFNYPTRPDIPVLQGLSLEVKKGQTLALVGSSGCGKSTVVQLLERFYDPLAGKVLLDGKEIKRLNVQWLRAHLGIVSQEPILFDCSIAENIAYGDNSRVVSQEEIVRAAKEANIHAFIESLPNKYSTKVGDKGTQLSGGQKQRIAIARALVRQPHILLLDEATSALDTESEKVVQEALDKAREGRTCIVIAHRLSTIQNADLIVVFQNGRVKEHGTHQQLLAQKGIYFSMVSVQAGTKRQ
# [14] = tested on: Aerobactin synthetase IucA (Klebsiella pneumoniae, hypervirulent); test: IucA enzyme inhibition, biochemical, LOPAC library, absorbance readout (AID 1346212); conditions: IucA enzyme assay, absorbance (OD) readout; stronger effect = lower value;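 tested at 8 µM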;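 note: 100% = no compound wells and 0% = no enzyme wells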
# [15] = circadian clock period modulators, cell-based, LOPAC library, luminescence reporter (AID 2774); conditions: circadian reporter cells, at 7 µM, actives lie on both sides;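 note: values are relative to mean of DMSO wells on each plate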
structure (smiles),measurement,setting,value
c1ccc2c3c([nH]c2c1)CNCC3,fluorescence ratio,[1],0.93 (inactive)
same,inhibition,[2],0.66% (inactive)
same,inhibition,[3],5.12% (inactive)
same,fluorescence ratio,[4],0.91 (inactive)
same,z-score,[5],-0.415 (inactive)
same,mean signal,[6],258 (inactive)
same,log fold change Tl+ flux,F380Y,-0.00245 (inactive)
same,log fold change Tl+ flux,F380Y/beta2Delta,-0.0184 (inactive)
same,log fold change Tl+ flux,[7],0.00353 (inactive)
same,log fold change Tl+ flux,R275C,0.0253 (inactive)
same,log fold change Tl+ flux,R275C/beta1,-0.0273 (inactive)
same,log fold change Tl+ flux,R275C/beta2Delta,-0.0332 (inactive)
COc1cc2c(cc1OC)[C@@]13CCN4CC5=CCO[C@H]6CC(=O)N2[C@H]1[C@H]6[C@H]5C[C@H]43,fluorescence ratio,[1],0.94 (inactive)
same,inhibition,[2],-2.84% (inactive)
same,inhibition,[3],2.76% (inactive)
same,fluorescence ratio,[4],0.89 (inactive)
same,z-score,[5],-0.249 (inactive)
same,mean signal,[6],265 (inactive)
same,log fold change Tl+ flux,F380Y,0.0307 (inactive)
same,log fold change Tl+ flux,F380Y/beta2Delta,-0.0179 (inactive)
same,log fold change Tl+ flux,[7],-0.0482 (inactive)
same,log fold change Tl+ flux,R275C,-0.0395 (inactive)
same,log fold change Tl+ flux,R275C/beta1,0.0112 (inactive)
same,log fold change Tl+ flux,R275C/beta2Delta,-0.0452 (inactive)
NC(=O)CS(=O)C(c1ccccc1)c1ccccc1 (stereo not drawn),fluorescence ratio,[1],1 (inactive)
same,inhibition,[2],0.4% (inactive)
same,inhibition,[3],-3.18% (inactive)
same,fluorescence ratio,[4],0.98 (inactive)
same,z-score,[5],0.787 (inactive)
same,mean signal,[6],263 (inactive)
same,log fold change Tl+ flux,F380Y,-0.0264 (inactive)
same,log fold change Tl+ flux,F380Y/beta2Delta,0.0296 (inactive)
same,log fold change Tl+ flux,[7],-0.00311 (inactive)
same,log fold change Tl+ flux,R275C,-0.0429 (inactive)
same,log fold change Tl+ flux,R275C/beta1,0.0162 (inactive)
same,log fold change Tl+ flux,R275C/beta2Delta,0.0129 (inactive)
O=c1ccc2cc(O[C@@H]3O[C@H](CO)[C@@H](O)[C@H](O)[C@H]3O)c(O)cc2o1,rescue above control,[8],-7.81
same,cytochrome c release ratio,[9],0.85
same,inhibition of aggregation,[10],54.9%
same,glutamate uptake change,[11],18.9%
same,aggregation suppression score,[12],1
C=CCN1CC[C@]23c4c5ccc(O)c4O[C@H]2C(=O)CC[C@@]3(O)[C@H]1C5,fluorescence slope change,[13],64.1% (active)
same,fluorescence ratio,[1],0.104 (active)
same,inhibition,[2],-4.09% (inactive)
same,inhibition,[3],-4.29% (inactive)
same,fluorescence ratio,[4],1.04 (inactive)
same,remaining activity,[14],107% (inactive)
same,log fold change Tl+ flux,F380Y,-0.039 (inactive)
same,log fold change Tl+ flux,F380Y/beta2Delta,0.0141 (inactive)
same,log fold change Tl+ flux,[7],-0.00699 (inactive)
same,log fold change Tl+ flux,R275C,0.034 (inactive)
same,log fold change Tl+ flux,R275C/beta1,0.000161 (inactive)
same,log fold change Tl+ flux,R275C/beta2Delta,0.0302 (inactive)
Cc1nccc2c1[nH]c1ccccc12,period change,[15],0.11 h (inactive)
same,remaining activity,[14],99.4% (inactive)
O=c1c2ccccc2[se]n1-c1ccccc1,fluorescence slope change,[13],-12.9% (inactive)
same,cytochrome c release ratio,[9],1.88
same,inhibition of aggregation,[10],72.2%
same,glutamate uptake change,[11],26.2%
same,aggregation suppression score,[12],0.00636
same,period change,[15],-0.02 h (inactive)
same,fluorescence ratio,[1],1 (inactive)
same,inhibition,[2],99.3% (active)
same,inhibition,[3],-0.39% (inactive)
same,fluorescence ratio,[4],1.05 (inactive)
same,z-score,[5],0.167 (inactive)
same,mean signal,[6],217 (inactive)
same,remaining activity,[14],-5.47% (active)
COc1ccc2[nH]cc(CCN)c2c1,period change,[15],-0.125 h (inactive)
same,fluorescence ratio,[1],0.98 (inactive)
same,inhibition,[2],-1.09% (inactive)
same,inhibition,[3],3.54% (inactive)
same,fluorescence ratio,[4],0.97 (inactive)
same,z-score,[5],0.413 (inactive)
same,mean signal,[6],258 (inactive)
same,remaining activity,[14],109% (inactive)
same,log fold change Tl+ flux,F380Y,0.0218 (inactive)
same,log fold change Tl+ flux,F380Y/beta2Delta,-0.052 (inactive)
same,log fold change Tl+ flux,[7],-0.0293 (inactive)
same,log fold change Tl+ flux,R275C,-0.061 (inactive)
same,log fold change Tl+ flux,R275C/beta1,-0.0101 (inactive)
same,log fold change Tl+ flux,R275C/beta2Delta,-0.00391 (inactive)
CC1=NCCc2c1[nH]c1cc(O)ccc21,fluorescence slope change,[13],159% (active)
same,rescue above control,[8],0.94
same,cytochrome c release ratio,[9],0.72
same,inhibition of aggregation,[10],14.3%
same,glutamate uptake change,[11],13.4%
same,aggregation suppression score,[12],1.24
C[C@H](N)[C@H](O)c1ccc(O)c(O)c1,rescue above control,[8],4.59
same,cytochrome c release ratio,[9],0.9
same,inhibition of aggregation,[10],7.58%
same,glutamate uptake change,[11],12.7%
same,aggregation suppression score,[12],1.14
